Values joined by “and” are separate entries in the source; they are usually repeats but may differ in a detail not shown here. Equal values may be shown once. Inconclusive results are not listed. The source holds several records for some structures; these can differ, active in one and inactive in another. Active and inactive are the calls of the source. Calls follow the shape of the dose curve; as a rule, active = well fitted activation curve with a large enough effect; inconclusive = small, poorly fitted or top-dose-only effect, or effect the other way; inactive = flat fitted curve, though single readings scatter.
What follows are compounds tested against Pyruvate kinase PKM (Homo sapiens) (UniProt P14618) (assay: Secondary assay for Activators of Human Pyruvate Kinase M2 isoform). Conditions: purified hPK-M2, LDH-coupled NADH fluorescence kinetic; series mostly up to 57.5 µM.
From the text: Confirmatory assay NIH Chemical Genomics Center [NCGC] Matthew G. Vander Heiden, M.D., Ph.D. [Harvard Medical School, 77 Avenue Louis Pasteur, Boston, MA 02115] NCGC Assay Overview: Human pyruvate kinase muscle 2 (hPK-M2)enzyme was supplied as a highly purified (>95% pure) preparation from Harvard Medical School and a secondary assay was used to evaluate compounds. This assay couples the formation of pyruvate from hPK-M2 using lactate dehydrogenase (LDH) and NADH. The depletion of NADH is followed in a fluorescent-based kinetic assay that follows the formation of pyruvate to lactate, as catalyzed LDH (described by Hannaert et al., 2002)1 Pyruvate kinase substrates, PEP and ADP, were present in the assay at 0.1 mM and 4 mM respectively. In this kinetic assay initial rates were determined by following the fluorescence of NADH depletion.
NCGC Assay Protocol Summary: Three uL of substrate mix (final concentration, 50 mM Tris-Cl pH 8.0, 200 mM KCl, 15 mM MgCl2, 0.1 mM PEP, 4.0 mM ADP, and 0.2 mM NADH) was dispensed into black-solid 1536 well plates. 23 nL of compounds were delivered by a pin tool and 1 uL of enzyme mix (final concentrations, 10 nM hPK-M2 and 1 uM of LDH) was added. Plates were immediately placed in ViewLux (Perkin Elmer) and NADH fluorescence was determined at 30 second exposure intervals for between 3 and 6 minutes. Data were normalized to the uninhibited and EC100 activation using known activators such as fructose-bis-phosphate.

Pyruvate kinase PKM (Homo sapiens), sequence (P14618 whole entry, looked up, canonical isoform): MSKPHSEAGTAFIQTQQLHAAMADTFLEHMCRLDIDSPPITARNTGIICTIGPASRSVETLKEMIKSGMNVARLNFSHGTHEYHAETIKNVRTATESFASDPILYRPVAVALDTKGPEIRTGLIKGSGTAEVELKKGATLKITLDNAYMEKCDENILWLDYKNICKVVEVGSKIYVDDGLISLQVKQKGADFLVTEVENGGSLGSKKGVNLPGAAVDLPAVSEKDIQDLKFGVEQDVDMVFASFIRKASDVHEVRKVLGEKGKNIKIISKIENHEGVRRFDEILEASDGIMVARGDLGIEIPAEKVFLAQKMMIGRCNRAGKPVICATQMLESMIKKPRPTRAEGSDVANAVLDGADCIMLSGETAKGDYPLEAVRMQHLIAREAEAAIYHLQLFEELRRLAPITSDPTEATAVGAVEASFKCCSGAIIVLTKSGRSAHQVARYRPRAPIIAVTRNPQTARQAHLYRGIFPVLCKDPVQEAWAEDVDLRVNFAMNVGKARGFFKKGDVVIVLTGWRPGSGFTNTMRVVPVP

Potency, inactive:
Cc1ccc(C)c(OC2=NS(=O)(=O)c3ccccc32)c1
CNc1cccc(S(=O)(=O)N2CCN(S(=O)(=O)c3ccc4c(c3)OCCO4)CC2)c1
CS(=O)(=O)Nc1cccc(-c2cc(F)c(S(=O)(=O)N3CCN(S(=O)(=O)c4ccc5c(c4)OCCO5)CC3)cc2F)c1
CCNc1cccc(S(=O)(=O)N2CCN(S(=O)(=O)c3ccc4c(c3)OCCO4)CC2)c1

Potency, inactive and 141 nM (active):
COc1ccc(S(=O)(=O)N2CCN(S(=O)(=O)c3c(F)cccc3F)CC2)cc1

Potency, active:
COc1cc(F)c(S(=O)(=O)N2CCN(S(=O)(=O)c3cccc(NC(C)=O)c3)CC2)c(F)c1 1030 nM
O=C1CN(S(=O)(=O)c2ccc3c(c2)OCCO3)CCN1S(=O)(=O)c1c(F)cccc1F 2820 nM
COc1ccc(Cn2ncc3c4sc(C)cc4n(C)c3c2=O)cc1F 1120 nM
O=S(=O)(c1ccc2c(c1)OCCO2)N1CCN(S(=O)(=O)c2ccc3c(c2)OCCO3)CC1 398 nM
Cn1c2cc(C#N)sc2c2cnn(Cc3ccccc3F)c(=O)c21 355 nM
COc1cc(F)c(S(=O)(=O)N2CCCN(S(=O)(=O)c3cccc(NC(C)=O)c3)CC2)c(F)c1 2910 nM
CC(C)c1cc2c(s1)c1cnn(Cc3ccccc3F)c(=O)c1n2C 1410 nM
COc1ccc(Cn2ncc3c4sc(C)cc4n(C)c3c2=O)cc1 199 nM
Cc1cc2c(s1)c1cnn(Cc3ccccc3)c(=O)c1n2C 199 nM
O=S(=O)(c1ccc2c(c1)OCCO2)N1CCN(S(=O)(=O)c2cc(F)c(Br)cc2F)CC1 708 nM
COc1cc(F)c(S(=O)(=O)N2CCCN(S(=O)(=O)c3ccc4c(c3)OCCO4)CC2)c(F)c1 58 nM
COc1ccc(S(=O)(=O)N2CCN(S(=O)(=O)c3ccc4c(c3)OCCO4)CC2)cc1 562 nM
Cc1nc2ccc(S(=O)(=O)N3CCN(S(=O)(=O)c4c(F)cccc4F)CC3)cc2s1 631 nM
Cc1cc2c(s1)c1cnn(Cc3ccc(F)c(F)c3F)c(=O)c1n2C 1260 nM
O=S(=O)(c1ccc2c(c1)OCCO2)N1CCN(S(=O)(=O)c2c(F)ccc(O)c2F)CC1 355 nM
Cc1cc2c(s1)c1cnn(Cc3ccc(F)cc3F)c(=O)c1n2C 178 nM
Cn1c2cc(C(=O)O)sc2c2cnn(Cc3ccccc3F)c(=O)c21 8910 nM
CN1CCOc2ccc(S(=O)(=O)N3CCN(S(=O)(=O)c4c(F)cccc4F)CC3)cc21 3.55 µM and 708 nM
Cc1ccc(Cn2ncc3c4sc(C)cc4n(C)c3c2=O)cc1 1260 nM
Cc1cc2c(s1)c1cnn(Cc3ccc(F)cc3)c(=O)c1n2C 251 nM
COC/C=C/c1cc(F)c(S(=O)(=O)N2CCN(S(=O)(=O)c3ccc4c(c3)OCCO4)CC2)cc1F 17800 nM
O=C(N1CCc2ccc(S(=O)(=O)N3CCN(S(=O)(=O)c4ccc5c(c4)OCCO5)CC3)cc2C1)C(F)(F)F 1120 nM
O=S(=O)(c1ccc2c(c1)OCO2)N1CCN(S(=O)(=O)c2c(F)cccc2F)CC1 708 nM
Cc1cc2c(s1)c1cnn(Cc3cccc(Cl)c3)c(=O)c1n2C 355 nM
Cc1cc2c(s1)c1cnn(Cc3ccccc3Cl)c(=O)c1n2C 562 nM
COc1cccc(Cn2ncc3c4sc(B(O)O)cc4n(C)c3c2=O)c1 17800 nM
CC(=O)c1cc2c(s1)c1cnn(Cc3ccccc3F)c(=O)c1n2C 158 nM
Cn1c2cc(B(O)O)sc2c2cnn(Cc3ccccc3F)c(=O)c21 15800 nM
C=Cc1cc2c(s1)c1cnn(Cc3ccccc3F)c(=O)c1n2C 562 nM
O=S(=O)(c1ccccc1)N1CCN(S(=O)(=O)c2ccc3c(c2)OCCO3)CC1 447 nM
O=S(=O)(c1ccc(F)cc1)N1CCN(S(=O)(=O)c2ccc3c(c2)OCCO3)CC1 199 nM
CCc1cc2c(s1)c1cnn(Cc3ccccc3F)c(=O)c1n2C 631 nM
COC(=O)c1cc2c(s1)c1cnn(Cc3ccccc3F)c(=O)c1n2C 355 nM
Cc1cc2c(s1)c1cnn(Cc3c(F)c(F)cc(F)c3F)c(=O)c1n2C 398 nM
Cn1ccc2cc(S(=O)(=O)N3CCN(S(=O)(=O)c4c(F)cccc4F)CC3)ccc21 1410 nM

From PubChem BioAssay AID1540 (National Center for Advancing Translational Sciences (NCATS), 2009)
